PubChem BioAssay (EPA / NIEHS)
Records with an inconclusive call do not appear. Activity calls are given as the source filed them. The calls were made as follows, unless noted: active = hit-call score of the fitted dose curve at least 0.9, where 1 is the maximum; inactive = score below 0.9.

Key:
[1] = BSK_LPS_PGE2: BioMAP Diversity Plus: LPS Assay for Prostaglandin E2 (PGE2) Biomarker Activity (AID 2283082); conditions: primary human HUVEC with PBMC; actives raise or lower the signal;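 as to AC50: secreted prostaglandin E2 measured by ELISA in LPS-stimulated co-culture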
Outline: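 Endpoint derived from bidirectional curve fitting versus DMSO of ELISA-measured PGE2 in LPS-stimulated human primary vascular co-culture (HUVEC with PBMC) harvested at 24 h.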

[2] = read-out: Macrophage colony-stimulating factor (MCSF), CSF1 (gene 1435); assay: BSK_LPS_MCSF: BioMAP Diversity Plus: LPS Assay for Macrophage colony-stimulating factor (MCSF) Biomarker Activity (AID 2283083); conditions: primary human HUVEC with PBMC; actives raise or lower the signal
Outline: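 ELISA readout of M-CSF after 24 h compound exposure in a human endothelial/PBMC co-culture. Activity, in either direction, is fitted relative to DMSO vehicle.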

[3] = read-out: Tissue Factor, F3 (gene 2152); assay: BSK_LPS_TissueFactor: BioMAP Diversity Plus: LPS Assay for Tissue Factor Biomarker Activity (AID 2283084); conditions: primary human HUVEC with PBMC; actives raise or lower the signal
Outline: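 ELISA signal for cell-surface Tissue Factor (CD142) was read 24 h after compound dosing of an LPS-stimulated human endothelial–PBMC primary co-culture. Gain or loss of signal was scored relative to DMSO.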

[4] = read-out: Tumor necrosis factor (Homo sapiens) (UniProt P01375); assay: BSK_LPS_TNFa: BioMAP Diversity Plus: LPS Assay for Tumour Necrosis Factor alpha (TNFa) Biomarker Activity (AID 2283085); conditions: primary human HUVEC with PBMC; actives raise or lower the signal
Outline: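 Primary human vascular co-culture of HUVEC and PBMC; TNFa ELISA 24 h after treatment, analysed as increase or decrease relative to DMSO control.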

[5] = read-out: Vascular cell adhesion molecule 1 (VCAM1), VCAM1 (gene 7412); assay: BSK_LPS_VCAM1: BioMAP Diversity Plus: LPS Assay for Vascular cell adhesion molecule 1 (VCAM1) Biomarker Activity (AID 2283086); conditions: primary human HUVEC with PBMC; actives raise or lower the signal
Outline: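 Primary human vascular co-culture (umbilical vein endothelium plus PBMC) stimulated with LPS received chemical; 24 h later VCAM-1 was read by ELISA. Overt cytotoxicity was assessed by sulforhodamine B staining of parallel cultures at the same time point.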

CD40, CD40 (gene 958) = assay: BSK_SAg_CD40: BioMAP Diversity Plus: SAg Assay for CD40 Biomarker Activity (AID 2283088); conditions: primary human HUVEC with PBMC; actives raise or lower the signal
Outline: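 Compounds were dosed onto a human primary endothelial–PBMC co-culture, and after 24 h CD40 was quantified by ELISA using a fluorescence signal. Activity in either direction was fitted relative to DMSO.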

[6] = read-out: Monocyte Chemoattractant Protein-1 (MCP1), CCL2 (gene 6347); assay: BSK_SAg_MCP1: BioMAP Diversity Plus: SAg Assay for Monocyte Chemoattractant Protein-1 (MCP1) Biomarker Activity (AID 2283090); conditions: primary human HUVEC with PBMC; actives raise or lower the signal
Outline: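 MCP-1 levels in the endothelial–PBMC SAg co-culture were quantified by ELISA at 24 h post-dosing; both increases and decreases versus DMSO scored. Cytotoxicity monitored by SRB total protein in parallel cultures.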

[7] = read-out: E-selectin (Homo sapiens) (UniProt P16581); assay: BSK_SAg_Eselectin: BioMAP Diversity Plus: SAg Assay for Eselectin Biomarker Activity (AID 2283091); conditions: primary human HUVEC with PBMC; actives raise or lower the signal
Outline: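 Co-culture: HUVEC + PBMC. Dose compound; 24 h. ELISA for E-selectin. Bidirectional fit vs DMSO.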

[8] = read-out: Monokine induced gamma interferon (MIG), CXCL9 (gene 4283); assay: BSK_SAg_MIG: BioMAP Diversity Plus: SAg Assay for Monokine induced gamma interferon (MIG) Biomarker Activity (AID 2283092); conditions: primary human HUVEC with PBMC; actives raise or lower the signal
Outline: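 ELISA readout of MIG/CXCL9; primary human umbilical vein endothelial cells co-cultured with peripheral blood mononuclear cells; 24 h post-dose; gain/loss fit vs DMSO baseline.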

[9] = BSK_SAg_PBMCCytotoxicity: PBMC Cytotoxicity Assessment in the BioMAP Diversity Plus: SAg Assay (AID 2283093); conditions: primary human HUVEC with PBMC;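 also: PBMC viability measured as Alamar Blue reduction fluorescence at 546/580 nm; fitted both ways against DMSO so a hit may be loss or gain of signal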;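 as to AC50: PBMC superantigen activated with SEB plus TSST-1 one hour after compound addition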
Outline: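 Compound added to 75,000 PBMC/well for 1 h; SEB and TSST-1 then added at 20 ng/mL final each; 90 h incubation; Alamar Blue 6 h; read 546/580 nm ex/em. Activity fitted bidirectionally relative to DMSO baseline.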

[10] = read-out: Interleukin-8 (IL8), CXCL8 (gene 3576); assay: BSK_SAg_IL8: BioMAP Diversity Plus: SAg Assay for Interleukin-8 (IL8) Biomarker Activity (AID 2283094); conditions: primary human HUVEC with PBMC; actives raise or lower the signal
Outline: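 In this co-culture of human umbilical vein endothelium with peripheral blood mononuclear cells, IL-8 is assayed by ELISA at 24 h. DMSO serves as baseline for bidirectional curve fitting.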

[11] = BSK_SAg_Proliferation: Cell Proliferation Assessment in the BioMAP Diversity Plus: SAg Assay (AID 2283095); conditions: primary human HUVEC with PBMC;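 also: relative cell number as total protein by SRB absorbance in sub-confluent culture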
Outline: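 Readout is SRB-stained protein (560 nm) in a primary human HUVEC and PBMC co-culture; sub-confluent cultures are read at 96 h. Activity is fitted bidirectionally using DMSO as baseline.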

[12] = BSK_SAg_SRB: Viability Assessment in the BioMAP Diversity Plus: SAg Assay (AID 2283096); conditions: primary human HUVEC with PBMC;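 also: cells read one day after compound addition; hits may be either gain or loss of signal compared with DMSO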
Outline: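 Total protein by sulforhodamine B staining, 24 h after dosing, in HUVEC–PBMC co-culture; DMSO-referenced bidirectional fitting.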

CD69, CD69 (gene 969) = assay: BSK_SAg_CD69: BioMAP Diversity Plus: SAg Assay for CD69 Biomarker Activity (AID 2283089); conditions: primary human HUVEC with PBMC; actives raise or lower the signal;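 as to AC50: cell surface CD69 protein quantified by ELISA with fluorescence detection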
Outline: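 ELISA, fluorescence read-out: CD69 on human umbilical vein endothelial cell + PBMC co-culture, 24 h post-dosing. Gain or loss of signal fitted bidirectionally against DMSO baseline.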

CD38, CD38 (gene 952) = assay: BSK_SAg_CD38: BioMAP Diversity Plus: SAg Assay for CD38 Biomarker Activity (AID 2283087); conditions: primary human HUVEC with PBMC; actives raise or lower the signal
Outline: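 Fluorescence ELISA of cell-surface CD38 served as the read-out, with either increase or decrease fitted against DMSO controls. Cells were a human umbilical vein endothelium plus PBMC co-culture under SEB/TSST-1 stimulation, measured 24 h after dosing.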

[13] = target: human CYP2A6, CYP2A6 (gene 1548) (UniProt P11509); assay: NVS_ADME_hCYP2A6: NovaScreen (NVS) CYP450-related Enzyme Activity (ADME) Assay for human CYP2A6 (AID 2283099; active = hit-call score of the fitted dose curve at least 0.9, where 1 is the maximum)
Chain of human CYP2A6, CYP2A6 (gene 1548) (P11509 whole entry, looked up): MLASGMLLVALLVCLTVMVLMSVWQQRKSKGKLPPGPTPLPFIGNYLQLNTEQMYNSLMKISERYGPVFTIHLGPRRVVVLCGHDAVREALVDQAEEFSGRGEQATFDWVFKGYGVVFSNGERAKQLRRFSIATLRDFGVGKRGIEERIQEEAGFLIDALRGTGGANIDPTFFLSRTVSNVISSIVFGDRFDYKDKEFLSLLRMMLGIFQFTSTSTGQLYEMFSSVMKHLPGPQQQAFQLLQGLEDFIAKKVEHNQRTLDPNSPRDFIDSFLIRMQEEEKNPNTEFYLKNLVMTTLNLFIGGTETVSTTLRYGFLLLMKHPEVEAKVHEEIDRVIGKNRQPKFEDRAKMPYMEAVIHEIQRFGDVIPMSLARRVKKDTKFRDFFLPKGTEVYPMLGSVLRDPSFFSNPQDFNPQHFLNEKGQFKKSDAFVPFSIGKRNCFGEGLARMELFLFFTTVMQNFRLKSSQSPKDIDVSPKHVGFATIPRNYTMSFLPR
Outline: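 Fluorescent substrate turnover by recombinant CYP2A6 (insect cell source), 0.5 h read. Screen: 10 uM, duplicate; threshold hits (e.g. 30% inhibition) → singleton concentration-response, top 20 uM. Positive and negative controls on every plate.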

Measured: AC50

Chain of Tumor necrosis factor (Homo sapiens) (P01375 whole entry, looked up): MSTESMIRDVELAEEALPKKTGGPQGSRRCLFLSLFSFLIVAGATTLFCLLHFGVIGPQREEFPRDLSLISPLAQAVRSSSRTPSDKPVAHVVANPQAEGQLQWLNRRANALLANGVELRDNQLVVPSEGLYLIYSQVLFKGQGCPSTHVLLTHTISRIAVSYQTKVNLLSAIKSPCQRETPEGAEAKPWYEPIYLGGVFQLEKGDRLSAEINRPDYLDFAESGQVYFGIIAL
Chain of E-selectin (Homo sapiens) (P16581 whole entry, looked up): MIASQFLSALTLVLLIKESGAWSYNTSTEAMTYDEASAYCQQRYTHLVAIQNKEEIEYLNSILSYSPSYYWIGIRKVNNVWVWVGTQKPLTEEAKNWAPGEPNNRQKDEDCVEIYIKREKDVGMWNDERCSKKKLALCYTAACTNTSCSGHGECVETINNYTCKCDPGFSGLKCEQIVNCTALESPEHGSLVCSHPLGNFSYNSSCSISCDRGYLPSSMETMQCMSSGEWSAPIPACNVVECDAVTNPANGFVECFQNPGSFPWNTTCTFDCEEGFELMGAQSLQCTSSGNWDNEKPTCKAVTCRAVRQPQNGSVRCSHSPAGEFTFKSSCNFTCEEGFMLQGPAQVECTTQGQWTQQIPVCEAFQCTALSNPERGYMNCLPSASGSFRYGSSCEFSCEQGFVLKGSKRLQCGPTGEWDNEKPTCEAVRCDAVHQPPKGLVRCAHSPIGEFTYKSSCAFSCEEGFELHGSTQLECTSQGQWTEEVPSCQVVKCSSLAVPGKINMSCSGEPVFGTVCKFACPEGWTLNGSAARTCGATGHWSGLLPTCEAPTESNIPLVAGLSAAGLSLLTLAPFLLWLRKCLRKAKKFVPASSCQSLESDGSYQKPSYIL

CCCCCCCC(=O)OC
inactive: [1] | [2] | [3] | [4] | [5] | CD40, CD40 (gene 958) | [6] | [7] | [8] | [9] | [10] | [11]

CC(=O)S[C@H](C(=O)N[C@H]1Cc2ccccc2[C@H]2CCC[C@@H](C(=O)O)N2C1=O)C(C)C
active: [11] 7.81 µM
inactive: [1] | [2] | [3] | [4] | [5] | CD40, CD40 (gene 958) | [7] | [8] | [9] | [10] | [12]

O=C(O)c1cccnc1
inactive: [1] | [2] | [3] | [4] | [5] | CD40, CD40 (gene 958) | CD69, CD69 (gene 969) | [6] | [7] | [8] | [9] | [10] | [11] | [12]

Oc1ccc(O)cc1
inactive: [3] | [6] | [8] | [10]
active: [1] 30 µM | [2] 9.78 µM | [4] 28.9 µM | CD38, CD38 (gene 952) 36.5 µM | CD40, CD40 (gene 958) 11.4 µM | CD69, CD69 (gene 969) 20 µM | [7] 23.9 µM | [9] 12.8 µM | [11] 7.06 µM

CC(C)COC(=O)CCCCC(=O)OCC(C)C
inactive: [1] | [2] | [3] | [4] | CD38, CD38 (gene 952) | CD40, CD40 (gene 958) | CD69, CD69 (gene 969) | [7] | [8] | [9] | [10] | [11]

CCc1nc(N)nc(N)c1-c1ccc(Cl)cc1
inactive: [1] | [2] | [3] | [4] | [5] | CD40, CD40 (gene 958) | CD69, CD69 (gene 969) | [7] | [8] | [10] | [11] | [13]

C/C=C/c1ccc(OC)cc1
inactive: [1] | [2] | [3] | [4] | CD38, CD38 (gene 952) | CD40, CD40 (gene 958) | CD69, CD69 (gene 969) | [6] | [7] | [8] | [9] | [10] | [11]

Cn1cnc2c1c(=O)[nH]c(=O)n2C
inactive: [1] | [2] | [3] | [4] | [5] | CD40, CD40 (gene 958) | CD69, CD69 (gene 969) | [7] | [8] | [9] | [10] | [11] | [12]

COc1ccc(OC(F)(F)F)cc1CN[C@H]1CCCN[C@H]1c1ccccc1
active: [5] 14.6 µM | [9] 26.6 µM | [10] 12.4 µM | [11] 32.6 µM
inactive: [1] | [2] | [3] | [4] | CD40, CD40 (gene 958) | [7] | [8]

NC(=Nc1ccccc1)Nc1ccccc1
inactive: [1] | [3] | [4] | [5] | CD40, CD40 (gene 958) | CD69, CD69 (gene 969) | [6] | [8] | [10] | [11]
active: [2] 5.45 µM
